SMILES strings stand for the structures.

The target in one assay is Solute carrier family 2, facilitated glucose transporter member 1 (Homo sapiens) (UniProt P11166). The assay can be described thus: ST_JUDE_LEISH: Cytotoxicity at 2uM final concentration against transgenic Leishmania Mexicana promastigotes LmGLUT1 that are glucose transport deficient and complemented with the human glucose transporter GLUT1. Activity is measured by DNA content using SYBR green in vitro. In kind it is functional.
Solute carrier family 2, facilitated glucose transporter member 1 (Homo sapiens), sequence (P11166 whole entry): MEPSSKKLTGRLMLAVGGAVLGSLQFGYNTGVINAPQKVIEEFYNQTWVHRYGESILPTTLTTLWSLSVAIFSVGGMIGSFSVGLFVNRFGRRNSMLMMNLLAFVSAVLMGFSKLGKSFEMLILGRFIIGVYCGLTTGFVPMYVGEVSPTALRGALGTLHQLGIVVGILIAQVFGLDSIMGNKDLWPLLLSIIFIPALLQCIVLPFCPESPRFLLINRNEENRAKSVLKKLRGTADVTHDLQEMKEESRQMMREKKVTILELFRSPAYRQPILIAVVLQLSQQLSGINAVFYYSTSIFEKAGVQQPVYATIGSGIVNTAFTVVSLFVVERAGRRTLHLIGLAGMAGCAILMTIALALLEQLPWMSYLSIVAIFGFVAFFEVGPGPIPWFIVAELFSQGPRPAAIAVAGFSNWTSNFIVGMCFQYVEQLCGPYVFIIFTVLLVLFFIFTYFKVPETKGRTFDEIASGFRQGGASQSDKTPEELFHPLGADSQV
As to `Cn1cccc1C(=O)Nc1cccc(-c2nn3ccccc3c2-c2ccnc(Nc3ccc4c(c3)OCCO4)n2)c1`, the inhibition stood at 4.74%.
With `COc1ccc2ncc(C#N)c(CCN3CCC(NCc4ccc5c(c4)OCCO5)CC3)c2c1`, the inhibition worked out at 48.5%.
As for `O=c1ccc(CNc2nc(NCCc3ccccc3)nc3ccc(Cl)cc23)c[nH]1`, the inhibition turned out to be 3.36%.
With `O=C(N[C@@H](Cc1ccccc1)C(=O)NC1CCCc2ccccc21)c1ccc(O)c(-c2cccc(C(F)(F)F)c2)c1` (stereo not given in full), the inhibition was -3.38%.
Regarding `Fc1ccc2[nH]c(-c3cccc(-c4ccc(CN5CCN(CCN6CCOCC6)CC5)cc4)c3)nc2c1`, the inhibition was 1.26%.
`CCOC(=O)c1cc(C(=O)NCCCCN2CCC(c3cn(C)c4ccccc34)CC2)ccc1-c1ccc(C(F)(F)F)cc1`: the inhibition was 2.37%.
Consider `CN/C(=C\[N+](=O)[O-])NCCSCc1cc(C)c(CN(C)C)s1`, for which the inhibition stood at 5.43%.
Take `COc1ccc(Oc2ccc(-c3c(O)cc(C)nc3C)cc2)cc1`: the inhibition was determined as 2.96%.
With `COc1ccc2[nH]ccc(=NN=Cc3ccc(Cl)cc3)c2c1`, the inhibition is 1.86%.
In the case of `CCOc1cc(C)ccc1N1CCN(CCN2CCC(NC(=O)c3ccc(-c4ccc(C#N)cc4)cc3)CC2)CC1`, the inhibition turned out to be 1.65%.
Consider `Cc1ccc(-c2ccn(Cc3cccc(OCc4ccccc4)c3)n2)cn1.Cc1ccc(-c2ccnn2Cc2cccc(OCc3ccccc3)c2)cn1`, for which the inhibition came out at 2.15%.
The same measure, in the same setting: then `COc1ccc2ncc(F)c(CCN3CCC(NCc4cc(F)c5c(c4)OCCO5)CC3)c2n1`, with 14.4%.
The same measure, in the same setting: to `CC(=O)NCCCCC1NC2(C(=O)N(Cc3ccc(C(C)(C)C)cc3)c3ccccc32)C2C(=O)N(C3CCCCC3)C(=O)C12` (stereo not given) belongs -1.24%.
The same measure, in the same setting: to `CNC(=O)NC1=NC(C)(C)N(OCc2ccc(Cl)c(Cl)c2)C(NC(=O)NC)=N1` belongs 1.27%; to `NCc1ccc(CNCc2ccc(-c3ccc(-c4nc5cc(C(F)(F)F)ccc5[nH]4)s3)cc2)cc1`, 0.59%.
Turning to `COc1ccc(NC(=O)/C=C/c2ccccc2Cl)cc1OCCN1CCC(O)(c2ccc(Cl)c(C(F)(F)F)c2)CC1`, the inhibition came to 11.2%.
Same read-out and setting: then `CC(C)CCOc1ccc(NC(=O)c2cccs2)cc1`, with 4.93%.
Still for that read-out and setting: then `CCCC(=O)Nc1ccc(OCCN(Cc2ccccc2OC(F)(F)F)c2ccc(C(F)(F)F)c(C#N)c2)cc1`, with 3.46%; and `CC(=O)Nc1ccc(CN2CCN(C(c3ccc(F)cc3)c3ccc(F)cc3)CC2)cc1`, with 5.18%.
Consider `COc1ccccc1NC(=O)Nc1ccc(-c2ccc(-c3nc4cccc(C)c4[nH]3)s2)cc1`, for which the inhibition was determined as 3.53%.
As for `O=C(Nc1ccccc1)N(Cc1cccc(-c2cccc(CNCCc3ccccc3)c2)c1)C1CCN(Cc2ccccc2)CC1`, the inhibition was 7.12%.
`c1ccc(Oc2ccc(Nc3ccnc4cc(-c5csc(CN6CCCCC6)n5)ccc34)cc2)nc1`: the inhibition is 0.24%.
As for `Cc1ccccc1C1CCN(c2ccc(NC(=O)c3ccc(Cl)nc3)cc2)CC1`, the inhibition was 3.34%.
On to `CCCC(=O)NC(c1ccc(C)cc1)c1ccc2cccnc2c1O` (stereo not given), for which the inhibition was 3.47%.
Still for that read-out and setting: then `O=C(Cn1c(SCc2cccc(F)c2F)cc(=O)c2ccccc21)N(CCc1c[nH]cn1)Cc1ccc(-c2ccc(C(F)(F)F)cc2)cc1`, with 4.17%; and `CCc1c[nH]c2c(N(c3ccccc3)S(C)(=O)=O)cc(C(=O)N[C@@H](Cc3ccccc3)[C@H](O)CNC(C)(C)CCCC(C)C)cc12`, with 0.74%.
For `NC1=NC(c2ccccc2)(c2ccccc2)C(=O)N1Cc1ccc(-c2ccncc2)cc1`, the inhibition was determined as 8.4%.
On to `NC(=O)c1cccc(C(=O)Nc2ccc(-c3cccc(-c4nc5cc(F)ccc5[nH]4)c3)cc2)c1`, for which the inhibition is 0.18%.
Take `O=C(NCCCN1CCCC1=O)c1cnc(N2CCC(Oc3ccccc3)CC2)c(Cl)c1`: the inhibition worked out at 0.56%.
On the same count and under the same terms, then `CN(C)C(=O)c1ccc(CN(Cc2cccc(OC(C)(C)C)c2)Cc2ccc3c(c2)OCCO3)cc1`, with 0.24%.
For `COc1cccc(-c2cnc(N)c(-c3nc4ccc(C(F)(F)F)cc4[nH]3)c2)c1`, the inhibition amounted to 4.93%.
As for `COc1cccc(NC(=O)NCCNc2ccnc(Nc3ccc(F)cc3)n2)c1`, the inhibition is 4.09%.
On to `CCCOc1cccc(C(=O)N[C@@H](Cc2ccccc2)[C@H](O)CNCc2ccccc2OC)c1`, for which the inhibition stood at 3.73%.
On to `OCCN1CCN(C(=S)NC2CCCCC2)CC1`, for which the inhibition is -1.08%.
`O=C(Nc1cccc(F)c1)N1CCC(NS(=O)(=O)c2ccc(Br)cc2)CC1`: the inhibition came out at 4.47%.
On to `C[C@@H](Oc1cc(-n2cnc3ccc(NC(=O)CCN4CCCCC4)cc32)sc1C(N)=O)c1ccccc1Cl`, for which the inhibition came to 8.99%.
The same measure, in the same setting: then `Cc1cccc(OC(C)C(=O)Nc2cc(C(F)(F)F)ccc2N2CCOCC2)c1` (stereo not given), with 2.38%.
For `CCc1sc(N2CCN(C)CC2)nc1C(=O)Nc1ccc(F)cc1C(F)(F)F`, the inhibition was -1.9%.
`Oc1ccc2nc(Nc3ccccc3)nc(NCCc3ccccc3)c2c1`: the inhibition stood at 7.22%.
The same measure, in the same setting: then `Oc1c(CN2CCC(Cc3ccccc3)CC2)cc(Cl)c2cccnc12`, with 13.5%.

For the next assay, the target named is Hexose transporter 1 (Plasmodium falciparum) (UniProt O97467). The assay can be described thus: ST_JUDE_LEISH: Cytotoxicity at 2uM final concentration against transgenic Leishmania Mexicana promastigotes LmPfHT that are glucose transport deficient and complemented with the Plasmodium falciparum hexose transporter. Activity is measured by DNA content using SYBR green in vitro. The class given is functional.
Take `Cn1cccc1C(=O)Nc1cccc(-c2nn3ccccc3c2-c2ccnc(Nc3ccc4c(c3)OCCO4)n2)c1`: the inhibition stood at 9.05%.
As to `COc1ccc2ncc(C#N)c(CCN3CCC(NCc4ccc5c(c4)OCCO5)CC3)c2c1`, the inhibition came to 64.6%.
With `O=c1ccc(CNc2nc(NCCc3ccccc3)nc3ccc(Cl)cc23)c[nH]1`, the inhibition turned out to be 3.7%.
Take `O=C(N[C@@H](Cc1ccccc1)C(=O)NC1CCCc2ccccc21)c1ccc(O)c(-c2cccc(C(F)(F)F)c2)c1` (stereo not given in full): the inhibition is -1.1%.
Still for that read-out and setting: then `Fc1ccc2[nH]c(-c3cccc(-c4ccc(CN5CCN(CCN6CCOCC6)CC5)cc4)c3)nc2c1`, with 1.68%; and `CCOC(=O)c1cc(C(=O)NCCCCN2CCC(c3cn(C)c4ccccc34)CC2)ccc1-c1ccc(C(F)(F)F)cc1`, with 2.2%; and `CN/C(=C\[N+](=O)[O-])NCCSCc1cc(C)c(CN(C)C)s1`, with 5.21%.
`COc1ccc(Oc2ccc(-c3c(O)cc(C)nc3C)cc2)cc1`: the inhibition came to 3.75%.
For `COc1ccc2[nH]ccc(=NN=Cc3ccc(Cl)cc3)c2c1`, the inhibition was found to be 3.19%.
The same measure, in the same setting: then `CCOc1cc(C)ccc1N1CCN(CCN2CCC(NC(=O)c3ccc(-c4ccc(C#N)cc4)cc3)CC2)CC1`, with 1.91%; and `Cc1ccc(-c2ccn(Cc3cccc(OCc4ccccc4)c3)n2)cn1.Cc1ccc(-c2ccnn2Cc2cccc(OCc3ccccc3)c2)cn1`, with 1.4%; and `COc1ccc2ncc(F)c(CCN3CCC(NCc4cc(F)c5c(c4)OCCO5)CC3)c2n1`, with 20.5%.
For `CC(=O)NCCCCC1NC2(C(=O)N(Cc3ccc(C(C)(C)C)cc3)c3ccccc32)C2C(=O)N(C3CCCCC3)C(=O)C12` (stereo not given), the inhibition is -3.01%.
As for `CNC(=O)NC1=NC(C)(C)N(OCc2ccc(Cl)c(Cl)c2)C(NC(=O)NC)=N1`, the inhibition came out at 0.11%.
With `NCc1ccc(CNCc2ccc(-c3ccc(-c4nc5cc(C(F)(F)F)ccc5[nH]4)s3)cc2)cc1`, the inhibition was determined as 1.45%.
Turning to `COc1ccc(NC(=O)/C=C/c2ccccc2Cl)cc1OCCN1CCC(O)(c2ccc(Cl)c(C(F)(F)F)c2)CC1`, the inhibition is 8.47%.
The same measure, in the same setting: to `CC(C)CCOc1ccc(NC(=O)c2cccs2)cc1` belongs 5.81%.
Consider `CCCC(=O)Nc1ccc(OCCN(Cc2ccccc2OC(F)(F)F)c2ccc(C(F)(F)F)c(C#N)c2)cc1`, for which the inhibition amounted to 1.7%.
For the compound `CC(=O)Nc1ccc(CN2CCN(C(c3ccc(F)cc3)c3ccc(F)cc3)CC2)cc1`, the inhibition was 3.45%.
On the same count and under the same terms, then `COc1ccccc1NC(=O)Nc1ccc(-c2ccc(-c3nc4cccc(C)c4[nH]3)s2)cc1`, with 1.17%.
Turning to `O=C(Nc1ccccc1)N(Cc1cccc(-c2cccc(CNCCc3ccccc3)c2)c1)C1CCN(Cc2ccccc2)CC1`, the inhibition is 2.49%.
Regarding `c1ccc(Oc2ccc(Nc3ccnc4cc(-c5csc(CN6CCCCC6)n5)ccc34)cc2)nc1`, the inhibition came out at 1.27%.
On to `Cc1ccccc1C1CCN(c2ccc(NC(=O)c3ccc(Cl)nc3)cc2)CC1`, for which the inhibition is -3.74%.
The same measure, in the same setting: then `CCCC(=O)NC(c1ccc(C)cc1)c1ccc2cccnc2c1O` (stereo not given), with 4.55%; and `O=C(Cn1c(SCc2cccc(F)c2F)cc(=O)c2ccccc21)N(CCc1c[nH]cn1)Cc1ccc(-c2ccc(C(F)(F)F)cc2)cc1`, with 5.15%.
Take `CCc1c[nH]c2c(N(c3ccccc3)S(C)(=O)=O)cc(C(=O)N[C@@H](Cc3ccccc3)[C@H](O)CNC(C)(C)CCCC(C)C)cc12`: the inhibition was 1.65%.
Consider `NC1=NC(c2ccccc2)(c2ccccc2)C(=O)N1Cc1ccc(-c2ccncc2)cc1`, for which the inhibition turned out to be 6.36%.
For `NC(=O)c1cccc(C(=O)Nc2ccc(-c3cccc(-c4nc5cc(F)ccc5[nH]4)c3)cc2)c1`, the inhibition was found to be 0.01%.
Turning to `O=C(NCCCN1CCCC1=O)c1cnc(N2CCC(Oc3ccccc3)CC2)c(Cl)c1`, the inhibition came out at 3.58%.
For `CN(C)C(=O)c1ccc(CN(Cc2cccc(OC(C)(C)C)c2)Cc2ccc3c(c2)OCCO3)cc1`, the inhibition was -0.56%.
Turning to `COc1cccc(-c2cnc(N)c(-c3nc4ccc(C(F)(F)F)cc4[nH]3)c2)c1`, the inhibition was found to be 5.1%.
For the compound `COc1cccc(NC(=O)NCCNc2ccnc(Nc3ccc(F)cc3)n2)c1`, the inhibition was 5.04%.
As for `CCCOc1cccc(C(=O)N[C@@H](Cc2ccccc2)[C@H](O)CNCc2ccccc2OC)c1`, the inhibition was 2.98%.
In the case of `OCCN1CCN(C(=S)NC2CCCCC2)CC1`, the inhibition is -1.56%.
Take `O=C(Nc1cccc(F)c1)N1CCC(NS(=O)(=O)c2ccc(Br)cc2)CC1`: the inhibition was 4%.
The same measure, in the same setting: then `C[C@@H](Oc1cc(-n2cnc3ccc(NC(=O)CCN4CCCCC4)cc32)sc1C(N)=O)c1ccccc1Cl`, with 5.72%.
Regarding `Cc1cccc(OC(C)C(=O)Nc2cc(C(F)(F)F)ccc2N2CCOCC2)c1` (stereo not given), the inhibition stood at 3.02%.
As for `CCc1sc(N2CCN(C)CC2)nc1C(=O)Nc1ccc(F)cc1C(F)(F)F`, the inhibition stood at 1.37%.
For the compound `Oc1ccc2nc(Nc3ccccc3)nc(NCCc3ccccc3)c2c1`, the inhibition was 6%.
For the compound `Oc1c(CN2CCC(Cc3ccccc3)CC2)cc(Cl)c2cccnc12`, the inhibition stood at 14%.

In general, inhibition refers to the relative decrease from the control value, in per cent.

The record behind these values is ChEMBL document CHEMBL3433997, “St. Jude Leishmania screening dataset” (2016).
